According to PubChem BioAssay (EPA / NIEHS):
Records with an inconclusive call do not appear. Active and inactive are the calls of the source. How the source made its calls, unless noted: active means hit-call score of the fitted dose curve at least 0.9, where 1 is the maximum; inactive means score below 0.9.

Key:
[1] = biological target: Oxysterols receptor LXR-alpha (Homo sapiens) (UniProt Q13133); assay: ATG_LXRa_TRANS: Attagene TRANS-FACTORIAL HepG2 Assay for human Liver X Receptor alpha (LXRa) (AID 2282980; active means hit-call score of the fitted dose curve at least 0.9, where 1 is the maximum); conditions: HepG2 Attagene TRANS reporter, LXRa transactivation
Oxysterols receptor LXR-alpha (Homo sapiens), sequence (Q13133 whole entry, looked up, the tested form may be a part): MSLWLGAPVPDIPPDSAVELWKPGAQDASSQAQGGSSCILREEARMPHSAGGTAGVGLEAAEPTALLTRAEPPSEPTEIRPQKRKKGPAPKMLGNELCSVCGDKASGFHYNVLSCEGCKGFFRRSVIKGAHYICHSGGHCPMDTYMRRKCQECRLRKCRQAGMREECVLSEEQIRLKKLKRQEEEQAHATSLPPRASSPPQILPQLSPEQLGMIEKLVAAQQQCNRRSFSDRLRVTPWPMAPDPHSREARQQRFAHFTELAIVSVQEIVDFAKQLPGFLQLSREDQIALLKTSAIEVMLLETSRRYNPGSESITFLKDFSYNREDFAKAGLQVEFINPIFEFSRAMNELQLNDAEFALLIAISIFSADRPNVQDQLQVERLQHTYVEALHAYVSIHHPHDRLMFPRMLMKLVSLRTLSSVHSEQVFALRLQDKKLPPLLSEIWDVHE
How it was run: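 Chemical-induced reporter mRNA measured by RT-PCR with fluorescent labelling and capillary electrophoresis after 24 h dosing of transiently transfected HepG2 cells expressing exogenous NR-Gal4 chimeras; increases scored against DMSO baseline.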

[2] = biological target: Hepatocyte nuclear factor 4-alpha (Homo sapiens) (UniProt P41235); assay: ATG_HNF4a_TRANS: Attagene TRANS-FACTORIAL HepG2 Assay for human Hepatocyte Nuclear Factor 4 alpha (HNF4a) (AID 2282982; active means hit-call score of the fitted dose curve at least 0.9, where 1 is the maximum); conditions: HepG2 HNF4a transactivation reporter, mRNA readout
Hepatocyte nuclear factor 4-alpha (Homo sapiens), sequence (P41235 whole entry, looked up, the tested form may be a part): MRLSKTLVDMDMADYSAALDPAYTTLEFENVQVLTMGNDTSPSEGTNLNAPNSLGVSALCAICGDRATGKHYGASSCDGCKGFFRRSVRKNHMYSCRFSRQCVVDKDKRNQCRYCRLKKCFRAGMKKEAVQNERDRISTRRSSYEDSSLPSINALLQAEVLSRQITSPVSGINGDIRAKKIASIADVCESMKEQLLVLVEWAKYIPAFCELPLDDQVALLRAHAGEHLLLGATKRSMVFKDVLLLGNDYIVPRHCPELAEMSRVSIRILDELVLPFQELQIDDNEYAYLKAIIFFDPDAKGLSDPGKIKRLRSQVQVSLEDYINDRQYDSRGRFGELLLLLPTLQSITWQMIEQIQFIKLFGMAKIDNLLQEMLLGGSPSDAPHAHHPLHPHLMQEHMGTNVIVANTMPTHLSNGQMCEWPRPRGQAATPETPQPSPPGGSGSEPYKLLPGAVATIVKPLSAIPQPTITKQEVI
How it was run: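 Endpoint reflects transcriptional activation of a GAL4-UAS reporter by an HNF4a-GAL4 chimera in transfected HepG2 cells, 24 h post-dosing. Fluorescence from RT-PCR products separated by capillary electrophoresis; DMSO baseline.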

[3] = ATG_M_32_TRANS: Attagene TRANS-FACTORIAL HepG2 Assay for M32 Transcription Factor (Internal Marker) (AID 2282984; active means hit-call score of the fitted dose curve at least 0.9, where 1 is the maximum;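 further: transcript level of a background control reporter unit measured by RT-PCR and capillary electrophoresis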); conditions: HepG2 Attagene TRANS M32 internal marker reporter
How it was run: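 Internal-marker readout from a multiplexed transcription reporter panel. HepG2 cells were transfected with GAL4-UAS reporter units, treated 24 hours, and reporter transcript levels determined by fluorescence after RT-PCR and capillary separation.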

[4] = biological target: Nuclear receptor subfamily 4 group A member 2 (Homo sapiens) (UniProt P43354); assay: ATG_NURR1_TRANS: Attagene TRANS-FACTORIAL HepG2 Assay for human Nuclear Receptor Related Protein 1 (NURR1) (AID 2282985; active means hit-call score of the fitted dose curve at least 0.9, where 1 is the maximum); conditions: HepG2 Attagene TRANS reporter, mRNA readout
Nuclear receptor subfamily 4 group A member 2 (Homo sapiens), sequence (P43354 whole entry, looked up): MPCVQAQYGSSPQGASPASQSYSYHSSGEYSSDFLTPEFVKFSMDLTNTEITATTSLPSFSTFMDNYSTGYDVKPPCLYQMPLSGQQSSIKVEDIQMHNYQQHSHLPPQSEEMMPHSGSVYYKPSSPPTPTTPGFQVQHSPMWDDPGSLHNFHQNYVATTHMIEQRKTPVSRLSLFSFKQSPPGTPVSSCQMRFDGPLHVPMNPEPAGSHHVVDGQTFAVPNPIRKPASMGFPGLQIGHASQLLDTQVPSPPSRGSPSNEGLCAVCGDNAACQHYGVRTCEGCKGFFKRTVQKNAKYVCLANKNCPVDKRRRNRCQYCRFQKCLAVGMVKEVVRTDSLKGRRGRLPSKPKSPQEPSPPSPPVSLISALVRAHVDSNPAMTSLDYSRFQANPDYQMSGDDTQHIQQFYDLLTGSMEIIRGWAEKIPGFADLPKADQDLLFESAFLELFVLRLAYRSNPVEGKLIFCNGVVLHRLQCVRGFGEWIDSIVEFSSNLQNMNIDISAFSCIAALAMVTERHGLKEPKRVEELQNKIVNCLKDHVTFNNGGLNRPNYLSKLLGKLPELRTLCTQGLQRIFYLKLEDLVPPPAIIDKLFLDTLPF
How it was run: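 Endpoint: reporter mRNA increase relative to DMSO. HepG2 cells transfected with reporter units, treated 24 h; RNA processed by RT-PCR, labelling, HpaI digestion and capillary electrophoresis.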

[5] = biological target: Transcriptional activator Myb (Homo sapiens) (UniProt P10242); assay: ATG_Myb_CIS: Attagene CIS-FACTORIAL HepG2 Assay for human Myeloblastosis (Myb) Proto-Oncogene Transcription Factor (AID 2282986); conditions: HepG2 Attagene CIS-FACTORIAL Myb reporter transcription; actives raise or lower the signal
Transcriptional activator Myb (Homo sapiens), sequence (P10242 whole entry, looked up): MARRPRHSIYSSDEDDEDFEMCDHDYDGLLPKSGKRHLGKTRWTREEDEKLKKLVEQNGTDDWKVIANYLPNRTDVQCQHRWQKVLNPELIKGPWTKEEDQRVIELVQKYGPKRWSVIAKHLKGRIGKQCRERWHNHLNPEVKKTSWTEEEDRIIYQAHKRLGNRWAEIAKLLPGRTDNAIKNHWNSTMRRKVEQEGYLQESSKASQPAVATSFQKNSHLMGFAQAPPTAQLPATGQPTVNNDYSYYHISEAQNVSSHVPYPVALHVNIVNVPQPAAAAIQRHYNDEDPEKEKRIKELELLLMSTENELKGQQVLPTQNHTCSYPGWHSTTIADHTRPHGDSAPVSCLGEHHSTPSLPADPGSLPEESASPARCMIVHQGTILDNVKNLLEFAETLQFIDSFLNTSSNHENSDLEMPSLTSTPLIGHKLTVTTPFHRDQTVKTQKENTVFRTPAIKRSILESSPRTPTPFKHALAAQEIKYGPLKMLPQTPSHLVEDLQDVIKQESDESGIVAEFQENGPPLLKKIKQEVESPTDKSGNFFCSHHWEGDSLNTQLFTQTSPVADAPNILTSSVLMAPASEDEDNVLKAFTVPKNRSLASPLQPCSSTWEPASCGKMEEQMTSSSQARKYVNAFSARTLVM
How it was run: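 Reporter mRNA is quantified by RT-PCR and capillary electrophoresis 24 h after dosing HepG2 cells transfected with cis-regulated reporter units, which track endogenous transcription factor activity. Gain and loss of signal are fitted versus DMSO baseline.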

[6] = biological target: Nuclear respiratory factor 1 (Homo sapiens) (UniProt Q16656); assay: ATG_NRF1_CIS: Attagene CIS-FACTORIAL HepG2 Assay for human Nuclear Respiratory Factor 1 (NRF1) Orphan Gene (AID 2282987); conditions: HepG2 NRF1 cis-element reporter, Attagene multiplex; actives raise or lower the signal
Nuclear respiratory factor 1 (Homo sapiens), sequence (Q16656 whole entry, looked up): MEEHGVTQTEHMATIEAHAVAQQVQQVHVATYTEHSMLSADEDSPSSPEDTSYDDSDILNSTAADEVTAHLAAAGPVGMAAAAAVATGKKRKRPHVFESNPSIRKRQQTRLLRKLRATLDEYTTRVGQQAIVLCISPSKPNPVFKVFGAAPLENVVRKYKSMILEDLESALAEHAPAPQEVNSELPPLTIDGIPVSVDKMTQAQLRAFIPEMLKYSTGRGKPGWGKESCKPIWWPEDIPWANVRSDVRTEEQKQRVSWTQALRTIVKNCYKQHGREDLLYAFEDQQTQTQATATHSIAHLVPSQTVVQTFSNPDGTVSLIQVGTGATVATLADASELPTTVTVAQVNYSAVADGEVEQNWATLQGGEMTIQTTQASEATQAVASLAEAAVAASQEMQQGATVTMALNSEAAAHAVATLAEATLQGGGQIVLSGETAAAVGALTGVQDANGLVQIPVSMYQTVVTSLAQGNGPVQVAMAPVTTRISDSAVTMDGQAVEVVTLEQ
How it was run: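 Endogenous NRF1-driven reporter transcription in transfected HepG2 cells after 24 h treatment. Readout: RT-PCR products, 6-FAM labelled and resolved by capillary electrophoresis; changes fitted both directions relative to DMSO.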

[7] = ATG_NFI_CIS: Attagene CIS-FACTORIAL HepG2 Assay for human Nuclear Factor I (NFI) (AID 2282989); conditions: HepG2 cis-regulatory reporter, NFI response element transcription; actives raise or lower the signal
How it was run: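 Transient MRTU transfection of HepG2 → 24 h chemical dosing → total RNA, oligo(dT) RT → PCR, 6-FAM primer extension, HpaI cut → capillary electrophoresis. Endpoint fitted bidirectionally relative to DMSO.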

[8] = biological target: Myc proto-oncogene protein (Homo sapiens) (UniProt P01106); assay: ATG_Myc_CIS: Attagene CIS-FACTORIAL HepG2 Assay for human Myelocytomatosis (Myc) Proto-Oncogene Transcription Factor (AID 2282990); conditions: HepG2, Attagene cis-reporter transcription factor activity; actives raise or lower the signal
Myc proto-oncogene protein (Homo sapiens), sequence (P01106 whole entry, looked up, the tested form may be a part): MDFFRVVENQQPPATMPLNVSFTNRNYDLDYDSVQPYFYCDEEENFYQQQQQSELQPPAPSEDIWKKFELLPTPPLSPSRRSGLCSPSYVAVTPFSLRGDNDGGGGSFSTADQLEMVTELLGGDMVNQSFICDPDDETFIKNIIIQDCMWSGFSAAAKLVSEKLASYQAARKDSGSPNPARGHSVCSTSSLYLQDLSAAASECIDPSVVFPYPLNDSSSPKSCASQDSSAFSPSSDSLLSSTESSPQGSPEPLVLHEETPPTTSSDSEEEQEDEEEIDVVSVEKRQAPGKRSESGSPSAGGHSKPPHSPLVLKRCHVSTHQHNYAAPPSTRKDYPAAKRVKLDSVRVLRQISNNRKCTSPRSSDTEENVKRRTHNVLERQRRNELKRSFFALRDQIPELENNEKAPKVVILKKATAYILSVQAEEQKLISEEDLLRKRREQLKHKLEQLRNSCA
How it was run: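 Fluorescence intensity of reporter-specific cDNA fragments, separated by capillary electrophoresis, gives the signal. Transfected HepG2 cells carrying cis-promoter reporter constructs are incubated with compound for 24 h; DMSO serves as baseline.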

[9] = ATG_NF_kB_CIS: Attagene CIS-FACTORIAL HepG2 Assay for human Nuclear Factor Kappa B (NF-kB) (AID 2282991); conditions: HepG2 Attagene cis-factorial NF-kB reporter mRNA; actives raise or lower the signal
How it was run: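 Readout is reporter transcript level, gain or loss versus DMSO, measured 24 h post-dose via RT-PCR, fluorescent labelling and capillary electrophoresis. Human HepG2 liver cells carried transiently transfected CIS reporter constructs reflecting endogenous factors.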

[10] = ATG_NRF2_ARE_CIS: Attagene CIS-FACTORIAL HepG2 Assay for human Nuclear Factor Erythroid 2 Related Factor 2 (NFR2) response to Antioxidant Response Elements (ARE) (AID 2282992); conditions: HepG2 Attagene ARE/NRF2 reporter, transcription factor activity; actives raise or lower the signal
How it was run: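 Endogenous transcription factor activity read out as reporter transcript levels (RT-PCR plus capillary electrophoresis, fluorescence) in transiently transfected HepG2 cells. Measured at 24 h after dosing; gain or loss of signal fitted versus DMSO.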

[11] = ATG_Oct_MLP_CIS: Attagene CIS-FACTORIAL HepG2 Assay for human Octamer-Binding Transcription Factor (Oct) (AID 2282993); conditions: HepG2 Attagene cis-factorial Oct reporter, mRNA; actives raise or lower the signal
How it was run: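 Transient MRTU transfection of HepG2 → 24 h compound treatment → RNA isolation, reverse transcription, PCR → 6-FAM primer extension, HpaI digest → capillary electrophoresis. Activity fitted both directions against DMSO.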

[12] = biological target: Cellular tumor antigen p53 (Homo sapiens) (UniProt P04637); assay: ATG_p53_CIS: Attagene CIS-FACTORIAL HepG2 Assay for human p53 Transcription Factor (AID 2282994); conditions: HepG2 p53 cis-element reporter, Attagene mRNA; actives raise or lower the signal
Cellular tumor antigen p53 (Homo sapiens), sequence (P04637 whole entry, looked up): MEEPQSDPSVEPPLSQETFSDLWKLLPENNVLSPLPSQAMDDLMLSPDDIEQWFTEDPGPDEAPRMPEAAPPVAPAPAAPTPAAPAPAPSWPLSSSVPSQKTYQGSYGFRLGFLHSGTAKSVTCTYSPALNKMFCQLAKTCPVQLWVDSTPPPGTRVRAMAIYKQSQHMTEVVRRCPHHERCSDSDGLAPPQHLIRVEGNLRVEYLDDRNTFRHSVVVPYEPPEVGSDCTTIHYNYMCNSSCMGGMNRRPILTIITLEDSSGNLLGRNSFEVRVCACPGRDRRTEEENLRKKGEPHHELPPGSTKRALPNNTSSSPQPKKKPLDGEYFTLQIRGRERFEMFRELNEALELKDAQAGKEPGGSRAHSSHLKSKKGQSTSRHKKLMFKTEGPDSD
How it was run: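 Endogenous p53 activity read in transiently transfected HepG2 from a cis-element-driven reporter transcript after 24 h exposure. RNA reverse-transcribed, PCR-amplified, fluorescently labelled and sized by capillary electrophoresis; gain or loss fitted against DMSO baseline.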

[13] = BSK_3C_TissueFactor: BioMAP Diversity Plus: 3C Assay for Tissue Factor Biomarker Activity (AID 2282997); conditions: BioMAP 3C HUVEC, tissue factor biomarker readout; actives raise or lower the signal
How it was run: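 Tissue factor on primary human umbilical vein endothelium was read by ELISA 24 h after dosing, gain or loss relative to DMSO. Cytotoxicity ran alongside via SRB (0.1%, TCA-fixed, 560 nm).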

[14] = BSK_3C_uPAR: BioMAP Diversity Plus: 3C Assay for Urokinase-type plasminogen activator receptor (uPAR) Biomarker Activity (AID 2282998); conditions: BioMAP 3C HUVEC, uPAR biomarker ELISA; actives raise or lower the signal
How it was run: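 ELISA readout of uPAR on human vascular endothelium (umbilical vein primary cells), taken 24 h after chemical dosing. Increases and decreases are both fitted relative to DMSO vehicle.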

[15] = BSK_3C_VCAM1: BioMAP Diversity Plus: 3C Assay for Vascular cell adhesion molecule 1 (VCAM1) Biomarker Activity (AID 2282999); conditions: BioMAP 3C HUVEC, VCAM1 ELISA, cytokine-stimulated; actives raise or lower the signal
How it was run: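 HUVEC primary cells, 24 h compound exposure; VCAM-1 by ELISA; gain/loss of signal fitted bidirectionally vs DMSO baseline.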

[16] = BSK_4H_Eotaxin3: BioMAP Diversity Plus: 4H Assay for Eotaxin 3 Biomarker Activity (AID 2283000); conditions: primary human endothelial cells (HUVEC); actives raise or lower the signal;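 further: CCL26 protein level quantified by ELISA in parallel with SRB cytotoxicity check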
How it was run: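 Human umbilical vein endothelial cells (BSK_4H system) dosed with test chemical; Eotaxin-3 (CCL26) measured by ELISA 24 h after dosing. Bidirectional curve fitting relative to DMSO negative control as baseline.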

[17] = biological target: human Peroxisome Proliferator-activated Receptor alpha (PPARa), PPARA (gene 5465) (UniProt Q07869); assay: ATG_PPARa_TRANS: Attagene TRANS-FACTORIAL HepG2 Assay for human Peroxisome Proliferator-activated Receptor alpha (PPARa) (AID 2283001; active means hit-call score of the fitted dose curve at least 0.9, where 1 is the maximum)
human Peroxisome Proliferator-activated Receptor alpha (PPARa), PPARA (gene 5465), sequence (Q07869 whole entry, looked up): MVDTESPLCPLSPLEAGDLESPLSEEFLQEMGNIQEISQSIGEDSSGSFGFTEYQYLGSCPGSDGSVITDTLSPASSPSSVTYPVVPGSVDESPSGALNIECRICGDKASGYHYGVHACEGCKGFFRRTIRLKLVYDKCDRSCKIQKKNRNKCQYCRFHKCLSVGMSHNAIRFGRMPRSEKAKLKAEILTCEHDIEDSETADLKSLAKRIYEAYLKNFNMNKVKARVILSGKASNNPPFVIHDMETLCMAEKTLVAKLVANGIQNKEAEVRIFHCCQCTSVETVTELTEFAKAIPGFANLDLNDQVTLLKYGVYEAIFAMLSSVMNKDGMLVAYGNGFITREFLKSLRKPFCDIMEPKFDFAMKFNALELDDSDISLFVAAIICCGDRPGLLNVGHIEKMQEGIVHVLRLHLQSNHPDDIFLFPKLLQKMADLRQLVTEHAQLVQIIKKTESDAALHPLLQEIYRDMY
How it was run: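 HepG2, transient MRTU transfection, 24 h treatment. RT-PCR → FAM labelling → capillary electrophoresis. Fit vs DMSO, positive direction.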

[18] = biological target: human Peroxisome Proliferator-activated Receptor delta (PPARd), PPARD (gene 5467) (UniProt Q03181); assay: ATG_PPARd_TRANS: Attagene TRANS-FACTORIAL HepG2 Assay for human Peroxisome Proliferator-activated Receptor delta (PPARd) (AID 2283002; active means hit-call score of the fitted dose curve at least 0.9, where 1 is the maximum)
human Peroxisome Proliferator-activated Receptor delta (PPARd), PPARD (gene 5467), sequence (Q03181 whole entry, looked up, the tested form may be a part): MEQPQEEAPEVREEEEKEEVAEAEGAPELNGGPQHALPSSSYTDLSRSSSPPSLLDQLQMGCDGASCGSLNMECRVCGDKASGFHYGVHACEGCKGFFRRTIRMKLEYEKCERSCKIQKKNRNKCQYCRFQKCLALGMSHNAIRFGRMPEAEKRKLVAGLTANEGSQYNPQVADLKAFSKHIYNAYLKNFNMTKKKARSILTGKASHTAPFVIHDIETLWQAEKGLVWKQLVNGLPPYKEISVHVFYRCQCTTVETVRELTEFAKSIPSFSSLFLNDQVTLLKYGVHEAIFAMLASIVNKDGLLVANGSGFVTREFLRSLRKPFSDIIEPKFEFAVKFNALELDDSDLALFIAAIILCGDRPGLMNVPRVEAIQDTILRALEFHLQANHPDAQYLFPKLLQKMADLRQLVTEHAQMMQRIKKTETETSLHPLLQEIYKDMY
How it was run: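 Fluorescence from capillary electrophoresis of labelled RT-PCR reporter fragments gives the signal; DMSO sets baseline. Cells: HepG2 transiently carrying GAL4-UAS reporter units plus chimeric nuclear receptor-Gal4 proteins, exposed to chemicals for 24 h.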

[19] = biological target: Oxysterols receptor LXR-beta (Homo sapiens) (UniProt P55055); assay: ATG_LXRb_TRANS: Attagene TRANS-FACTORIAL HepG2 Assay for human Liver X Receptor beta (LXRb) (AID 2282981; active means hit-call score of the fitted dose curve at least 0.9, where 1 is the maximum); conditions: HepG2 Attagene TRANS GAL4-LXRb reporter, mRNA
Oxysterols receptor LXR-beta (Homo sapiens), sequence (P55055 whole entry, looked up, the tested form may be a part): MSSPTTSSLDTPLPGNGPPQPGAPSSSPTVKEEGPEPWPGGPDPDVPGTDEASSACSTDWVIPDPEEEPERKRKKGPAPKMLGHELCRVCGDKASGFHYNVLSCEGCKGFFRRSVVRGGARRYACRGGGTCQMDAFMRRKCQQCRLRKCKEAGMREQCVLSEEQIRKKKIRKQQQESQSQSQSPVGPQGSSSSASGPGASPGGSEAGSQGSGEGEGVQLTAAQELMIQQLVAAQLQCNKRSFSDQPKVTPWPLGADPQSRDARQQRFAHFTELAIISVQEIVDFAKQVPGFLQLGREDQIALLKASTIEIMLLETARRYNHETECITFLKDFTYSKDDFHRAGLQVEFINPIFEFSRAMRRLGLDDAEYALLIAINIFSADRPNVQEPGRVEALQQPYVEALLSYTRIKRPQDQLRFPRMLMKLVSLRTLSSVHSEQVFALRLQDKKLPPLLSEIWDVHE
How it was run: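 Multiplexed reporter assay, HepG2, 24 h dosing. Fluorescence of labelled RT-PCR products after capillary electrophoresis gives transcript level; positive fitting direction relative to DMSO.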

[20] = ATG_M_06_TRANS: Attagene TRANS-FACTORIAL HepG2 Assay for M06 Transcription Factor (Internal Marker) (AID 2282983; active means hit-call score of the fitted dose curve at least 0.9, where 1 is the maximum); conditions: HepG2 Attagene TRANS M06 internal marker reporter
How it was run: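 Background-control reporter readout: after 24 h chemical exposure of transiently transfected HepG2 (GAL4-UAS reporter units), mRNA quantified by RT-PCR with fluorescent labeling and capillary electrophoresis. Gain-of-signal fitting against DMSO baseline.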

Measured: AC50

COC(=O)c1c(Cl)c(Cl)c(C(=O)OC)c(Cl)c1Cl
not listed: [19] | [20]
inactive: all other assays above

CC(C)(O)c1coc(S(=O)(=O)NC(=O)Nc2c3c(cc4c2CCC4)CCC3)c1
not listed: [1] | [2] | [5] | [17] | [18] | [20]
inactive: all other assays above

O=C1CCC(N2C(=O)c3ccccc3C2=O)C(=O)N1 (stereo not given)
not listed: [2] | [17] | [19]
inactive: all other assays above

CC(=O)OCCC(C)C
not listed: [1] | [2] | [3] | [9] | [18]
inactive: all other assays above

Nc1cccc(N)c1
not listed: [1] | [2] | [3] | [5] | [17] | [18]
inactive: all other assays above

CCN(C(=O)c1cc(C)cc(OC[C@H](C)Nc2ccncc2)c1)C(C)C
active: [1] 486 nM | [10] 8.92 µM
not listed: [2] | [17] | [18] | [19]
inactive: all other assays above

CC(C)CCO
not listed: [1] | [4] | [5] | [18]
inactive: all other assays above
